Test results: PubChem BioAssay (Tox21)
Records with an inconclusive call do not appear. The source made the active and inactive calls. Unless noted, calls follow the shape of the dose curve; as a rule, active = well fitted curve in the direction sought with a large enough effect in the repeat runs; inconclusive = weak or mixed curves; inactive = no such curve, though single readings can be large; an effect the other way counts as inactive or inconclusive.

What was measured:
[1] = qHTS assay to identify small molecule antagonists of the retinoid-related orphan receptor gamma (ROR-gamma) signaling pathway - cell viability counter screen (AID 1159520); settings: Tet-on RORgamma CHO cells viability, ATP luminescence, 16 h; series mostly up to 92.4 µM; also: nearly all actives have a fitted effect of over 50% in size; also: potency is read from the fitted curve at half-maximal effect
How it was run: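 Tet-on ROR gamma CHO cells were given compounds for 2 hr, then doxycycline hyclate at 1 uM final, and incubated 16 hr at 37 C. Viability was measured as ATP content by CellTiter-Glo luminescence.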

[2] = molecular target: Nuclear receptor ROR-gamma (Homo sapiens) (UniProt P51449); assay: qHTS assay to identify small molecule antagonists of the retinoid-related orphan receptor gamma (ROR-gamma) signaling pathway (AID 1159521; also: nearly all actives have a fitted effect of over 50% in size; also: potency is read from the fitted curve at half-maximal effect); settings: Tet-on RORgamma CHO cells, RORE-luciferase, 16 h; series mostly up to 92.4 µM
How it was run: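 CHO cells expressing RORγ under a TET-on promoter, luciferase under RORE control. Dox 1 uM final, 16 h; compounds added 2 h prior. Luminescence decrease measured.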

[3] = qHTS assay to identify small molecule agonists of the RXR signaling pathway - cell viability counter screen (AID 1159529); settings: RXR-alpha-bla HEK293T viability, CellTiter-Glo, 16 h; series mostly up to 76.8 µM; also: nearly all actives have a fitted effect of over 50% in size; also: potency is read from the fitted curve at half-maximal effect
How it was run: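 Same-well viability check after the LiveBLAzer FRET read: CellTiter-Glo added, luminescence measured after 30 min at room temperature. Reporter HEK 293T cells had been treated with compounds for 16 hr following a 5 hr preincubation.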

[4] = qHTS assay to identify small molecule antagonists of the retinoid acid receptor (RAR) signaling pathway - cell viability counter screen (AID 1159551); settings: C3RL4 cells viability, ATP luminescence (CellTiter-Glo), 6 h; series mostly up to 92.4 µM; also: nearly all actives have a fitted effect of over 35% in size
How it was run: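 Measured by luminescent ATP detection, viability reflects C3RL4 cells treated 6 h at 37 C with test chemicals in the presence of 1 uM (final) retinol.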

[5] = qHTS assay to identify small molecule agonists of the retinoic acid receptor (RAR) signaling pathway (AID 1159553); settings: C3RL4 RARE luciferase reporter, agonist, 6 h; series mostly up to 73.3 µM
How it was run: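 6 hr compound exposure (DMSO vehicle) of overnight-plated C3RL4 RARE-luc cells at 37 C; luminescence quantified after 30 min RT with luciferase reagent.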

[6] = qHTS assay to identify small molecule antagonists of the estrogen related receptor (ERR) signaling pathway - cell viability counter screen (AID 1224818); settings: ERR reporter cell line viability counter screen; series mostly up to 92.2 µM
How it was run: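 Compounds dissolved in DMSO were applied to ERR cells seeded at 2,000 per well 6 h earlier. Cell viability followed 17.5 h later via 30-min CellTiter-Fluor fluorescence.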

[7] = qHTS assay to identify small molecule antagonists of the estrogen related receptor (ERR) signaling pathway (AID 1224819;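 also: luminescence from an ERR-driven luciferase reporter measured with One-Glo reagent; nearly all actives have a fitted effect of over 50% in size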); settings: ERR reporter cell line, luciferase inhibition; series mostly up to 92.2 µM
How it was run: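 Compounds dissolved in DMSO were pin-transferred onto ERR cells that had been plated 6 h earlier, and cells were then incubated 18 h at 37 C; signal was luciferase luminescence via One-Glo.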

[8] = qHTS assay to identify small molecule agonists of the estrogen related receptor (ERR) signaling pathway (AID 1224820); settings: ERR reporter cell line, luciferase agonist mode; series mostly up to 92.2 µM
How it was run: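 An ERR cell line provided by NTP was seeded at 2,000 cells per well and allowed to settle for 6 h before compounds in DMSO were added. After 18 h at 37 C, luciferase activity was measured by One-Glo luminescence.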

[9] = test system: estrogen-related receptor alpha (ERRalpha) with PGC-1alpha coactivator, human; assay: qHTS assay to identify small molecule antagonists of the estrogen related receptor signaling pathway with the pleiotropic PPARgamma coactivator (PGC) (AID 1224821; calls by dose curve); settings: ERR/PGC reporter cell line, luciferase, antagonist mode; series mostly up to 92.2 µM
How it was run: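 A PGC/ERR cell line supplied by NTP is seeded, allowed 6 h at 37 C, and treated with test compounds in DMSO for 18 h. Signal is then measured as luciferase luminescence using One-Glo.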

[10] = qHTS assay to identify small molecule antagonists of the estrogen related receptor signaling pathway with the pleiotropic PPARgamma coactivator (PGC) cell viability counter screen (AID 1224822); settings: ERR/PGC reporter cell line viability counter screen; series mostly up to 92.2 µM
How it was run: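 Counter screen for cell viability: PGC/ERR cells, 6 h pre-incubation after plating, 17.5 h compound exposure at 37 C, fluorescence from CellTiter-Fluor after 30 min.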

[11] = qHTS assay to identify small molecule agonists of the estrogen related receptor signaling pathway with the pleiotropic PPARgamma coactivator (PGC) (AID 1224823); settings: ERR/PGC reporter cell line, luciferase agonist mode; series mostly up to 92.2 µM
How it was run: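 Compounds dissolved in DMSO are added by pin tool to PGC/ERR cells that have settled for 6 h, and incubation continues 18 h at 37 C. Reporter output is measured as One-Glo luminescence.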

[12] = qHTS assay to identify small molecule antagonists of the estrogen related receptor (ERR) signaling pathway from Tox21 library - cell viability counter screen (AID 1224834); settings: ERR reporter cells viability, CellTiter-Fluor, 17.5 h; series mostly up to 92.4 µM; also: nearly all actives have a fitted effect of over 30% in size; also: potency is read from the fitted curve at half-maximal effect
How it was run: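 Seeded ERR cells were rested 6 h at 37 C/5% CO2 before compounds, positive and negative controls or DMSO were added. Incubation continued for 17.5 h, and viability was then quantified by CellTiter-Fluor fluorescence.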

[13] = molecular target: Luciferin 4-monooxygenase (Photinus pyralis) (UniProt P08659); assay: qHTS assay to identify small molecule inhibitors of firefly luciferase (AID 1224835); also: nearly all actives have a fitted effect of over 25% in size; also: potency is read from the fitted curve at half-maximal effect; settings: purified P. pyralis luciferase, luminescence inhibition; series mostly up to 115 µM
How it was run: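 Biochemical qHTS: compounds run as interplate titrations against purified firefly enzyme, with D-luciferin and ATP each at its KM concentration. Light output recorded by CCD imaging.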

[14] = qHTS assay to identify small molecule antagonists of the retinoic acid receptor (RAR) signaling pathway (AID 1159552; also: nearly all actives have a fitted effect of over 50% in size; also: potency is read from the fitted curve at half-maximal effect); settings: C3RL4 RARE luciferase reporter, retinol-stimulated, 6 h; series mostly up to 92.4 µM
How it was run: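 Readout: luciferase luminescence, 30 min post-reagent at RT. Setup: C3RL4 RARE reporter cells, compounds plus retinol 1 uM final, 6 hr incubation at 37 C and 5% CO2.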

[15] = qHTS assay to identify small molecule agonists of the AP-1 signaling pathway - cell viability counter screen (AID 1159525; calls by dose curve; also: nearly all actives have a fitted effect of over 55% in size); settings: ME-180 AP-1-bla cells viability, ATP luminescence, 5 h; series mostly up to 76.8 µM
How it was run: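 Same-well cytotoxicity counter screen of the Tox21 10K library in ME-180 cells. The readout is ATP-dependent luminescence after 5 h compound treatment. Data are normalised to DMSO and tetra n-octyl ammonium bromide controls.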

[16] = qHTS assay to identify small molecule agonists of the AP-1 signaling pathway (AID 1159526; calls by dose curve; also: potency is read from the fitted curve at half-maximal effect); settings: ME-180 (cervical carcinoma) AP-1-bla reporter, beta-lactamase FRET ratio, 5 h; series mostly up to 76.8 µM
[17] = molecular target: Retinoic acid receptor RXR-alpha (Homo sapiens) (UniProt P19793); assay: qHTS assay to identify small molecule agonists of the RXR signaling pathway (AID 1159527; calls by dose curve; also: nearly all actives have a fitted effect of over 35% in size); settings: HEK293T RXRa-UAS-bla, beta-lactamase ratio, 16 h; series mostly up to 76.8 µM
How it was run: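 Beta-lactamase reporter assay, agonist format. Engineered HEK 293T line, charcoal-stripped FBS at 2%, overnight (16 hr) exposure, fluorescence at 460 and 530 nm after 405 nm excitation.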

Measured: Potency

Luciferin 4-monooxygenase (Photinus pyralis), sequence (P08659 whole entry, looked up): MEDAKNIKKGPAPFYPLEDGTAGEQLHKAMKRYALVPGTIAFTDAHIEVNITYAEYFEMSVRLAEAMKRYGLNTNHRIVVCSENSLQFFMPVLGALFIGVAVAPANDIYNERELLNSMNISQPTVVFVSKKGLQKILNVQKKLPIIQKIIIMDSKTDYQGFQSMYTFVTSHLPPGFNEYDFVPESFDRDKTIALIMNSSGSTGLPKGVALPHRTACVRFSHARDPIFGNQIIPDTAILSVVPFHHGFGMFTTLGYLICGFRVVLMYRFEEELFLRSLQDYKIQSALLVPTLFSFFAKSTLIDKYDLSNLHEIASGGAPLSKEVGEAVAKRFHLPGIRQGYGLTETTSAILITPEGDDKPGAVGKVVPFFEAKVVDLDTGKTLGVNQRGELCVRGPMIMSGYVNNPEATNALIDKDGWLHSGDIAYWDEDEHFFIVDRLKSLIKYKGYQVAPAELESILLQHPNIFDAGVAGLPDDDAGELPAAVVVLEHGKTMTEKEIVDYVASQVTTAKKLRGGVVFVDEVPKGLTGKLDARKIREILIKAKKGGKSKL
Retinoic acid receptor RXR-alpha (Homo sapiens), sequence (P19793 whole entry, looked up): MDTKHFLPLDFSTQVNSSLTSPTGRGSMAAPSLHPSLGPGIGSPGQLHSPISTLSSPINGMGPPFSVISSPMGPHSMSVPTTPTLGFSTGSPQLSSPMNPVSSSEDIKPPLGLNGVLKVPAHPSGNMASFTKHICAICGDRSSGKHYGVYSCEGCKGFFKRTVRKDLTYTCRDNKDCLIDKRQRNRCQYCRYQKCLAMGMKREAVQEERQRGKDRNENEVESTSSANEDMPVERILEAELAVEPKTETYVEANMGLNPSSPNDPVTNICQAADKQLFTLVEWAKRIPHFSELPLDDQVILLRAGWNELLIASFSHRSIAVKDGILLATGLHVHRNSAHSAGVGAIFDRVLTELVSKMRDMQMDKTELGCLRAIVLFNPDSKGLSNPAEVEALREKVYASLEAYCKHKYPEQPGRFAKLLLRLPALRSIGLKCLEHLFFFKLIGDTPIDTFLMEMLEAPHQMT

O=[N+]([O-])c1cc([N+](=O)[O-])c2ccccc2c1
not listed: [14] | [15] | [16] | [17]
inactive: all other assays above

Fc1ccc(Oc2ccnc3cc(Cl)cc(Cl)c23)cc1
inactive: [1] | [2] | [4] | [14] | [12]
active: [13] 35.6 µM

CCCN(CCC)CCc1c[nH]c2ccccc12
inactive: [1] | [15] | [3] | [4] | [14] | [5] | [12] | [13]
active: [16] 43.1 µM

CC(=O)[O-].CC(=O)[O-].O.O.[Cd+2]
inactive: [1] | [4]
active: [3] 13.6 µM | [12] 26.9 µM

C[C@]12CC[C@H]3[C@@H](CCC4=CC(=O)CC[C@@]43C)[C@@H]1CC[C@@H]2O
active: [14] 48.2 µM
inactive: [1] | [15] | [3] | [4] | [5] | [12] | [13]

C[C@]12Cc3nonc3C[C@@H]1CC[C@@H]1[C@@H]2CC[C@@]2(C)[C@H]1CC[C@]2(C)O
inactive: [4] | [5] | [13]
active: [2] 7.5 µM | [3] 21.3 µM | [12] 29.8 µM

CC(C)(C)c1ccc(CSc2cnn(C(C)(C)C)c(=O)c2Cl)cc1
inactive: [15] | [16] | [4] | [14] | [5] | [13]
active: [2] 0.154 µM

CC(C)Oc1cccc(NC(=O)c2ccccc2C(F)(F)F)c1
not listed: [2] | [3] | [7] | [9] | [12] | [14] | [17]
inactive: all other assays above

OC(c1ccc(Cl)cc1)(c1ccc(Cl)cc1)C(Cl)(Cl)Cl
active: [1] 61.1 µM
inactive: [15] | [3] | [4] | [14] | [5] | [12] | [13]

N#Cc1c(-c2ccc(Cl)cc2)[nH]c(C(F)(F)F)c1Br
active: [1] 0.611 µM | [2] 0.137 µM | [14] 0.545 µM

CC(Cl)CN(C)C (stereo unspecified)
inactive: [1] | [2] | [3] | [4] | [14] | [12] | [13]

CSCCCN=C=S
inactive: [2] | [15] | [16] | [17] | [3] | [4] | [14] | [13]

O=C(CBr)c1ccc(O)cc1
inactive: [17] | [3]
active: [2] 48.6 µM | [14] 54.5 µM

Cc1cccc(OP(=O)(Oc2cccc(C)c2)Oc2cccc(C)c2)c1
inactive: [1] | [16] | [17] | [3] | [4] | [14] | [12] | [13]
